Test results published in PubChem BioAssay (EPA / NIEHS).
Activity calls are given as the source filed them. How the source made its calls: active means hit-call score of the fitted dose curve at least 0.9, where 1 is the maximum; inactive means score below 0.9.

Experiments:
Settings in all cases: mRNA level, 48 h; actives raise or lower the signal
[1] = read-out: Nuclear factor NF-kappa-B p105 subunit (Homo sapiens) (UniProt P19838); test: LTEA_HepaRG_NFKB1: Life Technologies and Expression Analysis (LTEA) Assay for Nuclear Factor Kappa B Subunit 1 (NFKB1) using HepaRG (AID 2283521);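 further: TaqMan qRT-PCR transcript normalised to ACTB GAPDH and POLR2A housekeeping genes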
How it was run: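 Differentiated human HepaRG cells in serum-free induction medium with 0.5% DMSO were exposed for 48 h to eight half-log concentrations, top 100 uM, in duplicate. NFKB1 mRNA measured by Fluidigm TaqMan qRT-PCR, normalised to ACTB, GAPDH and POLR2A; bidirectional fit versus DMSO.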

[2] = read-out: Protein phosphatase 2A (PPP2R4), PTPA (gene 5524); test: LTEA_HepaRG_PPP2R4: Life Technologies and Expression Analysis (LTEA) Assay for Protein phosphatase 2A (PPP2R4) using HepaRG (AID 2283522)
How it was run: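 Using HepaRG cultures maintained in 0.5% DMSO, chemicals are tested 48 h at up to 100 uM in duplicate. Induction or suppression of PPP2R4 mRNA, measured by qRT-PCR, is fitted bidirectionally against the vehicle baseline.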

[3] = read-out: Phosphatase and tensin (PTEN), PTEN (gene 5728); test: LTEA_HepaRG_PTEN: Life Technologies and Expression Analysis (LTEA) Assay for Phosphatase and tensin (PTEN) using HepaRG (AID 2283523)
How it was run: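 HepaRG, 48 h exposure, 8-pt half-log series from 100 uM top, 0.5% DMSO vehicle, duplicates. Readout: Fluidigm qRT-PCR of PTEN transcript; housekeeping normalization (ACTB, GAPDH, POLR2A). Gain or loss fitted relative to DMSO baseline.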

[4] = read-out: solute carrier (SLC22A1), SLC22A1 (gene 6580); test: LTEA_HepaRG_SLC22A1: Life Technologies and Expression Analysis (LTEA) Assay for solute carrier (SLC22A1) using HepaRG (AID 2283524)
Method: (§1) LTEA_HepaRG is a cell based, multiplexed-readout assay that uses HepaRG, a human liver cell line, with measurements taken at 48 hours after chemical dosing on a 96-well plate.LTEA_HepaRG_SLC22A1 is one of 102 assay component(s) measured in the LTEA HepaRG cell culture assay. It is a marker of NR mediated transport.Data from the assay component LTEA_HepaRG_SLC22A1 was analyzed into 1 endpoint. This assay endpoint, LTEA_HepaRG_SLC22A1, was analyzed with bidirectional fitting relative to DMSO as the negative control and baseline of activity. Using a type of inducible reporter, measures of mRNA induction for gain or loss-of-signal activity can be used to understand regulation of transcription factor activity. To generalize the intended target to other relatable targets, this assay endpoint is annotated to the transporter intended target family, where the subfamily is organic cation transporter.
(§2) A total of 1060 chemcials from the ToxCast library were tested in eight-point concentration-response experiments. Cell culture and cytotoxicity assays were conducted at Thermo Fisher Scientific's Custom Services facility (Madison, WI). […] Fluidigm's 96.96 Dynamic ArrayTM (Fluidigm, Amsterdam, the Netherlands) technology was used for gene expression analyses by quantitative reverse transcription polymerase chain reaction (qRT-PCR, performed by Quintiles/Expression Analysis, Durham, NC)89. […]

[5] = read-out: Pyruvate Dehydrogenase Kinase 4 (PDK4), PDK4 (gene 5166); test: LTEA_HepaRG_PDK4: Life Technologies and Expression Analysis (LTEA) Assay for Pyruvate Dehydrogenase Kinase 4 (PDK4) using HepaRG (AID 2283525)
How it was run: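 HepaRG (human liver line), 48 h chemical exposure, 8-pt half-log CRC top 100 uM, 0.5% DMSO vehicle, duplicates. Readout: TaqMan qRT-PCR of PDK4 mRNA, housekeeping-normalized; gain/loss fit relative to DMSO baseline.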

[6] = read-out: NAD(P)H dehydrogenase [quinone] 1 (NQO1), NQO1 (gene 1728); test: LTEA_HepaRG_NQO1: Life Technologies and Expression Analysis (LTEA) Assay for NAD(P)H dehydrogenase [quinone] 1 (NQO1) using HepaRG (AID 2283526)
How it was run: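 In this assay, gene expression is read by qRT-PCR after 48 h exposure of HepaRG cells to eight concentrations (max 100 uM, half-log) in 0.5% DMSO. Each chemical runs in duplicate, and activity is scored relative to vehicle.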

[7] = read-out: Nuclear factor erythroid 2-related factor 2 (Homo sapiens) (UniProt Q16236); test: LTEA_HepaRG_NFE2L2: Life Technologies and Expression Analysis (LTEA) Assay for Nuclear factor erythroid 2-related factor 2 (NFE2L2) Transcription Factor using HepaRG (AID 2283527);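 further: TaqMan qRT-PCR transcript level normalised to ACTB GAPDH and POLR2A housekeeping genes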
Method: as §1, with “plate.LTEA_HepaRG_NFE2L2” for “plate.LTEA_HepaRG_SLC22A1”, “Inflammation/injury.Data” for “NR mediated transport.Data”, “LTEA_HepaRG_NFE2L2” for “LTEA_HepaRG_SLC22A1”, “LTEA_HepaRG_NFE2L2,” for “LTEA_HepaRG_SLC22A1,”, “dna binding” for “transporter”, “basic leucine zipper.” for “organic cation transporter.”
as §2

[8] = read-out: succinate dehydrogenase complex iron sulfur subunit B (SDHB), SDHB (gene 6390); test: LTEA_HepaRG_SDHB: Life Technologies and Expression Analysis (LTEA) Assay for succinate dehydrogenase complex iron sulfur subunit B (SDHB) using HepaRG (AID 2283528)
Method: as §1, with “plate.LTEA_HepaRG_SDHB” for “plate.LTEA_HepaRG_SLC22A1”, “Cell proliferation, survival, death.Data” for “NR mediated transport.Data”, “LTEA_HepaRG_SDHB” for “LTEA_HepaRG_SLC22A1”, “LTEA_HepaRG_SDHB,” for “LTEA_HepaRG_SLC22A1,”, “oxidoreductase” for “transporter”, “ubiquinone.” for “organic cation transporter.”
as §2

[9] = read-out: Signal transducer and activator of transcription 3 (Homo sapiens) (UniProt P40763); test: LTEA_HepaRG_STAT3: Life Technologies and Expression Analysis (LTEA) Assay for Signal transducer and activator of transcription (STAT3) using HepaRG (AID 2283529)
How it was run: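 HepaRG, 48 h exposure, 8-pt half-log series (top 100 uM), 0.5% DMSO vehicle, duplicates. Readout: STAT3 transcript by Fluidigm qRT-PCR, housekeeping-normalized; bidirectional fit vs DMSO baseline.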

[10] = read-out: solute carrier (SLCO1B1), SLCO1B1 (gene 10599); test: LTEA_HepaRG_SLCO1B1: Life Technologies and Expression Analysis (LTEA) Assay for solute carrier (SLCO1B1) using HepaRG (AID 2283530)
Method: as §1, with “plate.LTEA_HepaRG_SLCO1B1” for “plate.LTEA_HepaRG_SLC22A1”, “LTEA_HepaRG_SLCO1B1” for “LTEA_HepaRG_SLC22A1”, “LTEA_HepaRG_SLCO1B1,” for “LTEA_HepaRG_SLC22A1,”, “anion” for “cation”
as §2

Measured: outcome

Sequence of Nuclear factor NF-kappa-B p105 subunit (Homo sapiens) (P19838 whole entry, looked up): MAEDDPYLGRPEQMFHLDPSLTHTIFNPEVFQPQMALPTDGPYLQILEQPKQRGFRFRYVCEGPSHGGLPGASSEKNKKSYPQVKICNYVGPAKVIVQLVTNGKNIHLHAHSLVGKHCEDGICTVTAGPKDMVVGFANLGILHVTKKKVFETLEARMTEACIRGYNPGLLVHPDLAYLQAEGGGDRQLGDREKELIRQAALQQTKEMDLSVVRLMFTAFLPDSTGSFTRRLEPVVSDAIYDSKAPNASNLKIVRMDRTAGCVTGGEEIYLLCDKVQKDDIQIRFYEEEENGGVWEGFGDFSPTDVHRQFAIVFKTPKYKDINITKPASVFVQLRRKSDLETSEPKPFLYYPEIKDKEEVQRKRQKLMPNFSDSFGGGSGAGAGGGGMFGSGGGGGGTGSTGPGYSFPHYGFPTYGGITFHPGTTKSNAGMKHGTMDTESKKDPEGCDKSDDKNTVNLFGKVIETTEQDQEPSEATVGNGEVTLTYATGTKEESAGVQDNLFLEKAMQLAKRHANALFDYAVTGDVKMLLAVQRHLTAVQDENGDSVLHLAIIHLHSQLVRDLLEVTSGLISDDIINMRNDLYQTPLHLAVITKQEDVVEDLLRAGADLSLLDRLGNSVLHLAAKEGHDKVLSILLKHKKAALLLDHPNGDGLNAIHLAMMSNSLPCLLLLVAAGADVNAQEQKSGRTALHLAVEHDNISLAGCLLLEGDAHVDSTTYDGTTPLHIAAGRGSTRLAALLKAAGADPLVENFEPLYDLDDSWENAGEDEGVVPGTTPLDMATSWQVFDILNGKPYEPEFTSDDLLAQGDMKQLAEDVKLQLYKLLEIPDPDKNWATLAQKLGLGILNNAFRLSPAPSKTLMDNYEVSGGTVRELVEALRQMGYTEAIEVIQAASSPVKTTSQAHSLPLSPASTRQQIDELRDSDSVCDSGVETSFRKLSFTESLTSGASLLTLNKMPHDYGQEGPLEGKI
Sequence of Signal transducer and activator of transcription 3 (Homo sapiens) (P40763 whole entry, looked up): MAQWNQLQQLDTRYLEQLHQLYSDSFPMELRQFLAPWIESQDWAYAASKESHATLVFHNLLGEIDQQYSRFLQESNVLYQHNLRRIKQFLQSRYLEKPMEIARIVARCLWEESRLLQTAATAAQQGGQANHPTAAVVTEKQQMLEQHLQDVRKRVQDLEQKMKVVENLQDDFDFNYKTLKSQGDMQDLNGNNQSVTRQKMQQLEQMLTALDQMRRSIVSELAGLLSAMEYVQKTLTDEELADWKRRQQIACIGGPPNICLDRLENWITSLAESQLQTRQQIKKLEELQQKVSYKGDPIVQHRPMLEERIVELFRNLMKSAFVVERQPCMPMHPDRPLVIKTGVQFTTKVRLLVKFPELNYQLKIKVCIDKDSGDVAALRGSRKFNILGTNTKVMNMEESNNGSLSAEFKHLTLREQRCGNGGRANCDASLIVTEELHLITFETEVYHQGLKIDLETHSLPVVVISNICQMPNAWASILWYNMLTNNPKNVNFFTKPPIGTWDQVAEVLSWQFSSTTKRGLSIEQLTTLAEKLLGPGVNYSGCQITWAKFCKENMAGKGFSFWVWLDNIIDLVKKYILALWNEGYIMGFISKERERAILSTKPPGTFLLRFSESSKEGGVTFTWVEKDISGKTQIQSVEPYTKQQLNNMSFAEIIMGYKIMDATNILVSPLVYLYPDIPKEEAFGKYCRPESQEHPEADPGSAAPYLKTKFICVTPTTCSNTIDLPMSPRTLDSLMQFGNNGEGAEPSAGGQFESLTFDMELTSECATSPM
Sequence of Nuclear factor erythroid 2-related factor 2 (Homo sapiens) (Q16236 whole entry, looked up): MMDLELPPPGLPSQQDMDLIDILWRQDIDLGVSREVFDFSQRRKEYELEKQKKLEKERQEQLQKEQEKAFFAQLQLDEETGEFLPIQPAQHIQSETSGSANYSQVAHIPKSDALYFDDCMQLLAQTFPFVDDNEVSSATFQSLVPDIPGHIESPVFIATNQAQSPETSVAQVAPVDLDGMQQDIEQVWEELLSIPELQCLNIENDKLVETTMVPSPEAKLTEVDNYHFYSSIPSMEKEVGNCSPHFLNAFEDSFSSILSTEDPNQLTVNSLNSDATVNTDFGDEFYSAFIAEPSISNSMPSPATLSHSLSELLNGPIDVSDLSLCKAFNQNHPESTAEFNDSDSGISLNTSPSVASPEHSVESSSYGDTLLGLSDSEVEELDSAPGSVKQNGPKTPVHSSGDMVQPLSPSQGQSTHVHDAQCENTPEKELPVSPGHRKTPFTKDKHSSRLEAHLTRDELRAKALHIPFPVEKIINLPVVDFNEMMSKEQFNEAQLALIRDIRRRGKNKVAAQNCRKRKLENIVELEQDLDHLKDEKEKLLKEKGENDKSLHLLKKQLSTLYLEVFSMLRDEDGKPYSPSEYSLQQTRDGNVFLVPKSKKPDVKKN

O=C(O)c1ccc([N+](=O)[O-])cc1
inactive: [1] | [2] | [3] | [4] | [5] | [6] | [7] | [8] | [9] | [10]
